Measured values from publication PMC5540273 (PLoS ONE, 2017).

Tests used:
Settings in all cases: concentration: 1 μM, replicates: in singlicate; n = 1
[1] = tested on: BRSK1
[2] = tested on: BRSK2
[3] = tested on: BTK
[4] = tested on: BUB1
[5] = tested on: CAMK1B
[6] = tested on: CAMK1D
[7] = tested on: CAMK1G
[8] = tested on: CAMK1
[9] = tested on: CAMK2A
[10] = tested on: CAMK2B
[11] = tested on: CAMK2D
[12] = tested on: CAMK2G
[13] = tested on: CAMK4
[14] = tested on: CAMKK1
[15] = tested on: CAMKK2
[16] = tested on: CASK
[17] = tested on: T1, CDC2L1
T1 construct: gene CDK11B

[18] = tested on: CDC2L2
[19] = tested on: T2, CDC2L5
T2 construct: gene CDK13

[20] = tested on: T3, CDK11
T3 construct: gene CDK19
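Further: KINOMEscan kinase panel screen.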

Row | SMILES | %Inh [1] [%] | %Inh [2] [%] | %Inh [3] [%] | %Inh [4] [%] | %Inh [5] [%] | %Inh [6] [%] | %Inh [7] [%] | %Inh [8] [%] | %Inh [9] [%] | %Inh [10] [%] | %Inh [11] [%] | %Inh [12] [%] | %Inh [13] [%] | %Inh [14] [%] | %Inh [15] [%] | %Inh [16] [%] | %Inh [17] [%] | %Inh [18] [%] | %Inh [19] [%] | %Inh [20] [%]
1 | CCCc1ccc(S(=O)(=O)NC2CCN(c3ccnc(Nc4ccc(OC)cc4)n3)C2)cc1 (stereo not drawn) [GSK1379737] | 0 | 0 | 0 | 47 | 0 | 11 | 0 | 5 | 0 | 0 | 4 | 4 | 0 | 0 | 0 | 22 | 0 | 0 | 0 | 17
2 | COc1cc2c(Nc3cccc(NC(=O)c4ccccc4)c3)ncnc2cc1OCCCN1CCOCC1 [GSK223810] | 0 | 10 | 0 | 31 | 37 | 18 | 0 | 32 | 0 | 0 | 0 | 15 | 0 | 1 | 0 | 6 | 0 | 11 | 0 | 3
3 | COC(=O)c1cccc(NC(=O)NCCNc2ccnc(Nc3ccc(F)cc3)n2)c1 [GSK1379883] | 0 | 0 | 0 | 10 | 2 | 21 | 0 | 27 | 0 | 0 | 0 | 17 | 0 | 11 | 6 | 0 | 0 | 20 | 0 | 16
4 | OCCOCCn1ccc2ncnc(Nc3ccc(Oc4cccc(Cl)c4)c(Cl)c3)c21 | 0 | 33 | 0 | 0 | 0 | 0 | 0 | 0 | 0 | 0 | 0 | 0 | 0 | 0 | 0 | 0 | 0 | 0 | 0 | 0
5 | FC(F)(F)c1ccc(-c2nn3ncccc3c2-c2ccnc(Nc3cccc(C(F)(F)F)c3)n2)cc1 [GW828205] | 0 | 0 | 49 | 0 | 0 | 18 | 0 | 11 | 0 | 0 | 0 | 0 | 17 | 6 | 0 | 0 | 0 | 3 | 0 | 0
6 | CS(=O)(=O)CCNCc1nc(-c2ccc3ncnc(Nc4ccc(OCc5cccc(F)c5)c(Cl)c4)c3c2)cs1.Cl [GW583340] | 0 | 0 | 0 | 0 | 6 | 15 | 2 | 20 | 0 | 0 | 23 | 22 | 0 | 0 | 28 | 0 | 11 | 25 | 0 | 12
7 | O=c1cc(N2CCOCC2)nc2n(Cc3cccc(Cl)c3)ccn12 [GSK2296823] | 25 | 0 | 0 | 18 | 22 | 22 | 0 | 0 | 0 | 0 | 0 | 3 | 0 | 17 | 0 | 3 | 0 | 6 | 0 | 0
8 | Cn1cc(-c2ccc3c(c2)CCN3C(=O)Cc2cccc(C(F)(F)F)c2)c2c(N)ncnc21 [GSK2606414] | 12 | 0 | 0 | 6 | 11 | 10 | 0 | 4 | 0 | 0 | 0 | 5 | 0 | 7 | 0 | 75 | 0 | 0 | 0 | 37
9 | Clc1cccc(-c2nc(Nc3ccncc3)c3ccccc3n2)c1 [GW873004] | 1 | 23 | 0 | 31 | 0 | 0 | 0 | 0 | 1 | 4 | 0 | 0 | 27 | 11 | 0 | 0 | 0 | 7 | 15 | 2
10 | Cl.c1ccc(Cn2ccc3cc(Nc4ncnc5ccccc45)ccc32)cc1 [GW275568] | 0 | 20 | 0 | 0 | 34 | 27 | 8 | 24 | 9 | 0 | 24 | 27 | 0 | 16 | 29 | 17 | 23 | 28 | 0 | 19
11 | CS(=O)(=O)CCNCc1ccc(-c2ccc3ncnc(Nc4ccc(OCc5ccccc5)c(Cl)c4)c3c2)o1.Cl [GW574783] | 1 | 0 | 0 | 26 | 0 | 4 | 27 | 14 | 0 | 0 | 4 | 11 | 0 | 0 | 0 | 3 | 0 | 0 | 0 | 15
12 | Fc1cccc(COc2ccc(Nc3ncnc4nn5ccccc5c34)cc2Cl)c1 [GW689066] | 0 | 0 | 15 | 49 | 15 | 21 | 0 | 19 | 0 | 0 | 0 | 10 | 0 | 5 | 0 | 0 | 0 | 0 | 0 | 2
13 | Nc1nc(-c2ccc3c(N)n[nH]c3c2)cc(N2CCCCC2)n1 [GSK2228768] | 5 | 0 | 0 | 21 | 8 | 5 | 0 | 13 | 0 | 0 | 0 | 25 | 0 | 0 | 6 | 15 | 0 | 0 | 0 | 0
14 | Cc1cccc(-c2nc(Nc3ccc4[nH]nnc4c3)c3ccccc3n2)n1 [GW867587] | 0 | 0 | 0 | 13 | 0 | 0 | 0 | 0 | 0 | 8 | 0 | 0 | 0 | 0 | 0 | 4 | 0 | 0 | 0 | 0
15 | Nc1n[nH]c2nnc(-c3ccccc3)cc12 [SB-517389] | 0 | 0 | 0 | 0 | 38 | 28 | 0 | 15 | 0 | 0 | 2 | 0 | 0 | 0 | 0 | 18 | 0 | 0 | 0 | 0
16 | c1ccc(-c2ccc3c(-c4ccnc(Nc5ccc6c(c5)OCCO6)n4)cnn3n2)cc1 [GW818941] | 0 | 0 | 14 | 28 | 12 | 8 | 0 | 29 | 0 | 5 | 0 | 10 | 0 | 0 | 0 | 0 | 0 | 3 | 0 | 9
17 | Nc1nc(-c2cccnc2)c(-c2ccnc3ccccc23)s1 [GW684083] | 10 | 0 | 8 | 58 | 0 | 6 | 0 | 8 | 0 | 0 | 2 | 27 | 0 | 0 | 19 | 14 | 0 | 12 | 0 | 8
18 | FC(F)(F)c1ccc(-c2cc(-c3c[nH]nc3-c3ccccn3)ccn2)cc1 [GW599550] | 0 | 0 | 0 | 55 | 35 | 22 | 1 | 23 | 0 | 0 | 12 | 27 | 0 | 11 | 23 | 0 | 0 | 26 | 0 | 17
19 | O=C(CCO)NCCn1ccc2ncnc(Nc3ccc(Oc4cccc(C(F)(F)F)c4)c(Cl)c3)c21 | 0 | 0 | 0 | 0 | 0 | 7 | 0 | 0 | 0 | 0 | 0 | 0 | 0 | 0 | 7 | 0 | 0 | 0 | 0 | 0
20 | Cc1ccc(O)cc1Nc1cc(C(F)(F)F)nc2ccc(-c3ccncc3)cc12 [GW630823] | 3 | 0 | 0 | 0 | 0 | 14 | 1 | 8 | 20 | 2 | 2 | 16 | 0 | 11 | 16 | 1 | 17 | 0 | 0 | 0
21 | Nc1nc(-c2ccccn2)c(-c2ccnc3ccccc23)s1 [GW548057] | 0 | 0 | 8 | 39 | 33 | 8 | 0 | 4 | 1 | 0 | 6 | 20 | 0 | 13 | 21 | 26 | 0 | 11 | 0 | 10
